Measurements from PubChem BioAssay AID588683 (Broad Institute, 2011).
Entries with a potency or affinity are not part of this list. Active and inactive are the calls of the source. How the calls were made is not given here.

molecular target: Kelch-like ECH-associated protein 1 (Homo sapiens) + Nuclear factor erythroid 2-related factor 2 (Homo sapiens) (UniProt Q14145+Q16236); assay: disruptors of Keap1 binding to Nrf2 peptide – biochemical, fluorescence polarization, cherry-picked samples, dose response (AID 588683); settings: plate reader; series mostly up to 26 µM; activity change, negative = inhibition: at the top concentration;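 further: Kelch domain of Keap1 binding a fluorescein-labelled 9mer Nrf2 peptide; more negative means stronger inhibition of peptide binding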
Sequence (Q14145 whole entry, looked up, the tested form may be a part): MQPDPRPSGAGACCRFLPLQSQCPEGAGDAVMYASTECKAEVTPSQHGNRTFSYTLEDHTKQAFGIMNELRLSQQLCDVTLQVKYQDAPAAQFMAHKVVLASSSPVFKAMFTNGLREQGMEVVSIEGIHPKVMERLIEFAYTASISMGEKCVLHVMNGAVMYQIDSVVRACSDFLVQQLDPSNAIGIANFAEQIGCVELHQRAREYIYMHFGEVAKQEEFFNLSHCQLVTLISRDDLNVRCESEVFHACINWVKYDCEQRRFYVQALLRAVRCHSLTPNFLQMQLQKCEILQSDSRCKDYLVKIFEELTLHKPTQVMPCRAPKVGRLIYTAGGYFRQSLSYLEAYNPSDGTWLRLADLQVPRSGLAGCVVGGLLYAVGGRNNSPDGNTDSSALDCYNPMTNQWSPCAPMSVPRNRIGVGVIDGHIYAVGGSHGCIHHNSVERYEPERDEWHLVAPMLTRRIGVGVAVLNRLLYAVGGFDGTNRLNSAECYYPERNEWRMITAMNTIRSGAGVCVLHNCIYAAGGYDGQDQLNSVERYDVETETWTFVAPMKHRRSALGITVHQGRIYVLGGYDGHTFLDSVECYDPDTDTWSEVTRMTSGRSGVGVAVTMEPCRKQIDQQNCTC
Sequence (Q16236 whole entry, looked up, the tested form may be a part): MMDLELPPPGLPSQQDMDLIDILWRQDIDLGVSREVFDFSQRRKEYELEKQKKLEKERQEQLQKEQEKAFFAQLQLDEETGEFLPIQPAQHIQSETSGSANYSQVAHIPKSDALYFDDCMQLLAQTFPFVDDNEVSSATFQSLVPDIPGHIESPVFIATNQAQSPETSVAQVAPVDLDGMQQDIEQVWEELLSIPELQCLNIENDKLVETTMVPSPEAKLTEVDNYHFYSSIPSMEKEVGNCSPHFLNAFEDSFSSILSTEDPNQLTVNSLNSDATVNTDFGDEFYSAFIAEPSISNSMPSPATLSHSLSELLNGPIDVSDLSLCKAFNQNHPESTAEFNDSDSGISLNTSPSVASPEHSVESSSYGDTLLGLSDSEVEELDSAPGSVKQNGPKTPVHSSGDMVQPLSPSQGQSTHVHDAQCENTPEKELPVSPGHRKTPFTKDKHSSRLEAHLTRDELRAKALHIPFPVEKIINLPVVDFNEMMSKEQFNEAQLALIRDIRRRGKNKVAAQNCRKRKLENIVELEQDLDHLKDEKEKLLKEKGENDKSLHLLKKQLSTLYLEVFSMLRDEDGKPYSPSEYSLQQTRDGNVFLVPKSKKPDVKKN

Activity change, negative = inhibition, inactive:
COC(=O)c1ccc(OC(=O)CN2C(=O)c3ccccc3C2=O)cc1 -6.97%
Cc1cccn2c(=O)c3cc(S(=O)(=O)c4ccccc4)c(=N)n(Cc4cccnc4)c3nc12 -9.58%
O=C1c2cccc3c(N4CCCCC4)ccc(c23)C(=O)N1c1ccccc1O 72.2%
N=c1c(C(=O)NC2CCCC2)cc2c(=O)n3ccccc3nc2n1C1CCCCC1 1.05%
CC(=O)c1ccc2c(c1)C1C=CCC1C(C(=O)O)N2 (stereo not drawn) -4.16%
COc1ccc(N(Cc2ccccc2)S(=O)(=O)c2cccc(C(=O)Nc3ncccc3C)c2)cc1 -5.02%
CSc1nsc2nc(=O)c(/C=C3\C=Nc4ccccc43)c(N)n12 20.7%
CN(C)c1ccc2cc(S(=O)(=O)O)cc(O)c2c1 1.03%
O=c1[nH]c(=S)[nH]c2c1C(c1ccc(Br)cc1)c1c([nH]c(=S)[nH]c1=O)O2 -2.56%
C=CCn1c(=O)/c(=C/c2ccsc2)s/c1=C(\C#N)C(=O)NCCN1CCOCC1 -7.84%
CCOc1cccc(C2C(C(=O)c3ccc(C)o3)=C(O)C(=O)N2c2nccs2)c1 (stereo not drawn) -21.9%
Fc1ccc(C2=CC(c3ccco3)n3ncnc3N2)cc1 (stereo not drawn) -8.23%
Cc1cc[n+](-c2[nH]c(=O)sc2/C=N/NC([S-])=Nc2ccccc2)cc1 39%
CCOc1ccc(OCCCC(=O)N(CC)CC(=O)Nc2c(F)cccc2F)cc1 1.23%
CC1CCN(C(=O)Cn2cc(C(F)(F)F)ccc2=O)c2ccccc2S1 (stereo not drawn) 2.04%
Nc1c(Cl)ncnc1NCc1ccccc1 -12.4%
O=C1/C(=C/C=C/c2ccco2)SC(=S)N1NS(=O)(=O)c1ccccc1 -4.92%
CC(OC(=O)c1ccc([N+](=O)[O-])o1)C(=O)NC1CCCCC1C (stereo not drawn) -13.6%
Cc1ccc(O)c(C(=O)c2cnc3c(c2)c(C)nn3-c2ccccc2)c1 -0.847%
O=C(/C=C/c1ccccc1Cl)NCCCn1ccnc1 -9.01%
CCOC(=O)c1c(NC(=O)CN2CCN(S(=O)(=O)c3cc(Cl)ccc3Cl)CC2)sc(C(=O)N(C)C)c1C -10.3%
O=C(COC(=O)c1cccnc1Cl)Nc1ccc(N2CCCCC2)cc1 -0.322%
O=C(CCc1ccccc1)NNc1ccc(F)cc1 2.16%
CC[C@H](C)[C@H](NC(=O)OCc1ccccc1)C(=O)OCC(=O)N1CCN(c2ccc(F)cc2)CC1 -5.51%
c1ccc(-n2ncc3c(NCC4CCCO4)ncnc32)cc1 (stereo not drawn) -14.1%
O=C(COC(=O)/C=C/c1cccc(Cl)c1)NC1CC1 10.7%
Cc1ccc(NC(=O)CN2C(=O)NC3(CCCCCC3)C2=O)cc1Cl 3.73%
CC(=O)N1CCN(S(=O)(=O)c2cccc(C(=O)NNC(=O)c3ccc(Br)cc3)c2)CC1 -2.07%
CCCCC1OC23CCCCC2C(C#N)(C#N)C1(C#N)C(=N)O3 (stereo not drawn) -8.61%
COc1ccc(C2c3ccc(O)cc3Oc3ncn(CCCO)c(=N)c32)cc1OC (stereo not drawn) -8.41%
CCN1CC=C2C(C1)C(c1ccc(Cl)s1)C(C#N)=C(N)C2(C#N)C#N (stereo not drawn) -10%
Oc1[nH]c2ccccc2c1N=Nc1ccccc1F 396%
O=C(CSCC(=O)Nc1ccccc1)N/N=C/c1c(O)ccc2ccccc12 10.7%
OC(Cc1ccncc1)(c1ccccc1)c1ccccc1 -9.67%
Cc1ccc(C(=O)N/C(=C\c2ccc(-c3ccccc3[N+](=O)[O-])o2)C(=O)NCCCN(C)C)cc1 -4.73%
COC(=O)N/N=C/c1cn(Cc2ccccc2Cl)c2ccccc12 -4.96%
COc1ccc(OC)c(C(=O)c2coc3ccc(O)c(CN(C)C)c23)c1 -6.21%
Cc1ccc(C2=CC(c3cccs3)n3nnnc3N2)cc1 (stereo not drawn) 2.17%
